This is a sample that favours compounds with a hit; in the whole collection about 5.2% have one here.
PLK1 PBD inh = blocks phosphopeptide binding to human PLK1 polo-box domain; Plk1 PBD binding of FITC phosphopeptide, fluorescence polarization; Potency, µM, without a hit: max response, negative = inhibition, hits mostly inhibitors; 360,000 compounds, 2.8% hits; P53350; AID 720504; further: series mostly up to about 57 µM; nearly all actives have a fitted effect of over 65% in size
Target sequence (P53350 whole entry, looked up, the tested form may be a part): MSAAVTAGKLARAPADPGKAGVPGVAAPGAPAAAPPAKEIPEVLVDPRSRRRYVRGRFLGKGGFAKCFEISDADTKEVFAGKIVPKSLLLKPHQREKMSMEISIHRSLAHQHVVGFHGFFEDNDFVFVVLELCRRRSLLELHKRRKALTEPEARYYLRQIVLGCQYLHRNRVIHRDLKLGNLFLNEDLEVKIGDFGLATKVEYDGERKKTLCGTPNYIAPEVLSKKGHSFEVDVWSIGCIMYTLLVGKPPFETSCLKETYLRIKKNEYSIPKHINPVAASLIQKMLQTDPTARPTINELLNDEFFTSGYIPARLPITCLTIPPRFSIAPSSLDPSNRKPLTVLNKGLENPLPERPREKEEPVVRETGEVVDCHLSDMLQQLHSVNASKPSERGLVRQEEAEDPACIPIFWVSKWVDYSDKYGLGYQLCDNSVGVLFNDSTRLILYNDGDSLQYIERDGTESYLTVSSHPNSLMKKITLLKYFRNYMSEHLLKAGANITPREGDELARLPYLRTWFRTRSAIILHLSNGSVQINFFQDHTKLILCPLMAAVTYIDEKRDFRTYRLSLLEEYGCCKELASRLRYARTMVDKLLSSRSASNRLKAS
VDR inh = inhibitors of human vitamin D receptor | P11473 | VDR-SRC2-3 peptide fluorescence polarization, 2 h | 400,000 compounds, 0.93% hits | Potency, µM, for inactives: max response, negative = inhibition, usual class: inhibitors
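After 23 nl compound addition and a short centrifugation, plates sat for 2 hours at ambient temperature; polarization of fluorescence then indicated loss of VDR binding to peptide SRC2-3.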
Sfp inh = inhibitors of Bacillus subtilis Sfp phosphopantetheinyl transferase; Biochemical Sfp PPTase activity, qHTS; Potency, µM, inactives show largest response in the series, negative = inhibition, most hits filed as inhibitors; 310,000 compounds, 3.5% hits; AID 1490;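 further: the enzyme is Sfp with the accession as filed and its product quenches rhodamine fluorescence; 0% = enzyme reaction without inhibitor and -100% = no enzyme wells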
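Step 1, compound plus 15 nM Sfp-PPTase, 15 min, room temperature. Step 2, add rhodamine-CoA (5 uM) and BHQ-2-YbbR (12.5 uM). Step 3, read 525/598 nm fluorescence at 0 and 30 min.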
TrxR1 substrate = substrates of rat thioredoxin reductase 1 | AID 588456 | O89049 | 390,000 compounds, 0.01% hits | purified TrxR1 substrate turnover, NADPH consumption readout | Potency, µM (top dose mostly 114 µM), inactives show at the highest dose activity change, negative = substrate turnover; further: nearly all actives have a fitted effect of over 50% in size
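Rat TrxR1, dispensed at 90 nM, was prereduced with 400 uM NADPH (final) for 5 min at ~22 deg C, then incubated with compound 15 min before 400 uM selenite. A first-read NADPH fluorescence drop versus no-compound background flagged substrates.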
TrxR1 inh = blocks rat thioredoxin reductase 1; O89049; recombinant rTrxR1, NADPH fluorescence consumption, selenite substrate; Potency, µM (series often up to 114 µM), for inactives: top-dose activity change, negative = inhibition, actives largely listed as inhibitors; 390,000 compounds, 1% hits; AID 588453; further: nearly all actives have a fitted effect of over 65% in size
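Rat TrxR1 (90 nM in the dispensed reagent) was pre-reduced with 400 uM NADPH for 5 min at room temperature, then incubated with compound for 15 min. After 400 uM selenite was added, NADPH fluorescence (Ex 340/Em 450 nm) was followed for 8 min.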
IDH1 R132H inh = inhibitors of human mutant IDH1 R132H; 390,000 compounds, 0.093% hits; IDH1-R132H enzyme, NADPH consumption, diaphorase/resazurin fluorescence; AID 602179; Potency, µM (top dose mostly 76.6 µM), inactives show at the highest dose activity change, negative = inhibition, actives largely listed as inhibitors; O75874; further: nearly all actives have a fitted effect of over 65% in size
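IDH1-R132H (0.5 ug/mL dispensed) in pH 7.5 Tris buffer was preincubated 30 min with compound, then given a substrate mix of 0.016 mM NADPH and 2 mM alpha-KG for 80 min at room temperature; remaining NADPH was read by diaphorase/resazurin fluorescence.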
The depositor's hits bear a star; ? = inconclusive; / = no result shown; [ ] = remark or other dose. The call rests on the fitted dose curve; in most records, active means well fitted curve in the direction sought with a large enough effect; inconclusive means small, poorly fitted or top-dose-only effect, or another doubt; inactive means no such curve, though single readings can be large; an effect the other way counts as inactive or inconclusive. Unless noted, on the % scale 0 is the no-effect control and ±100 the full control effect; potency means the concentration at half of the fitted maximal effect.

SMILES	PLK1 PBD inh	VDR inh	Sfp inh	TrxR1 substrate	TrxR1 inh	IDH1 R132H inh
COc1ccc([N+](=O)[O-])cc1CN1CCN(c2ncc(Cc3ccccc3)cn2)CC1	-9%	/	/	/	/	/
COc1ccc(-c2nc3ccccc3c(=O)n2NC(=S)N(C)C)cc1	4.7µM*	35µM*	18µM*	-13%	?	1%
Cn1c(NC(=O)/C=C/c2ccco2)cc(=O)n(C)c1=O	-3%	7%	56µM*	-12%	?	3%
CC1(C)CC(=O)C(C=NCCN2CCNCC2)=C(O)C1	-4%	5%	13%	-11%	-22%	-9%
CCN1/C(=C/c2ccc3ccccc3[n+]2CCCS(=O)(=O)[O-])C=Cc2cc(C)ccc21	-5%	-4%	-21%	-8%	11%	3%
O=C(O)CN1C(=O)/C(=C\c2cn(-c3ccccc3)nc2-c2ccccc2)SC1=S	21µM*	?	?	-8%	-2%	-17%
Cc1sc2nc3c(SC(C)C(=O)O)cc(C(=O)c4ccccc4O)cn3c(=O)c2c1C (configuration not stated)	?	-9%	50µM*	-6%	-6%	4%
CN(C(=O)CSc1nnc(-c2ccc([N+](=O)[O-])cc2)o1)c1ccccc1	/	2%	/	9%	33%	/
CN(C)CCCn1c(=S)[nH]c2sc3c(c2c1=O)CCCC3	19µM*	?	79µM*	36%	-14%	3%
CCn1cc(/C=C(\NC(=O)c2ccc(C)cc2)C(=O)NCCCn2ccnc2)c2ccccc21	/	-1%	/	-14%	-14%	-6%
CCOC(=O)[C@]12CCC=C1N(CCC1=CCCCC1)C(=O)[C@H](CC(=O)N1CCSCC1)C2	-6%	/	/	/	/	/
CCOC(=O)CSc1nc2ccccc2n2cnnc12	-12%	-2%	56µM*	3%	?	5%
COc1ccc(CNc2ncnc3ccc(-c4ccoc4)cc23)c(OC)c1	/	40µM*	-2%	/	/	/
NC1(C(=O)O)CCc2cc(P(=O)(O)O)ccc21 (configuration not stated)	/	6%	56µM*	/	/	/
CC(C)c1ccc(S(=O)(=O)N2CCC(N3CCN(Cc4ccccc4)C(=O)C3=O)CC2)cc1	/	-8%	/	-3%[57.1 µM]	12%[57.1 µM]	-7%
CN(C)c1ccc(N=Cc2ccco2)cc1	-10%	2µM*	45µM*	1%[57.1 µM]	-14%[57.1 µM]	20%
Cc1ccnc(NC(=S)NC(=O)c2ccco2)c1	-10%	-13%	?	1%[57.1 µM]	15%[57.1 µM]	3%
C=CCNC(=S)NNC(=O)C(CCCC)CC(C)(C)O (configuration not stated)	3%	16%	18µM*	-7%	-9%	-1%
COc1ccccc1-c1cc(=O)c2cc(O)ccc2o1	/	/	-3%	/	/	/
CC(C)OC(=O)c1c(NC(=O)C2CC=CCC2C(=O)O)sc2c1CCCCC2 (configuration not stated)	?	?	11%	9%	7%	5%
CC1CCC(NC(=O)CCS(=O)(=O)c2ccc3c(c2)NC(=O)CO3)CC1 (configuration not stated)	17µM*	?	1%	3%[57.1 µM]	19%[57.1 µM]	-4%
COc1ccc(C2C(C(=O)Nc3cc(C)on3)c3ccccc3C(=O)N2C)cc1 (configuration not stated)	24µM*	-15%	21%	0%	-3%	6%
COc1ccc(-n2ncc(C(=O)N3CCN(C4CCCCC4)CC3)c2C2CCN(C(=O)OC(C)(C)C)CC2)cc1	/	-2%	/	-4%	?	22%
O=C(Oc1ccc(C(=S)N2CCOCC2)cc1)c1ccccc1[N+](=O)[O-]	-7%	-13%	-14%	-4%[11.4 µM]	6%	1%

Compound activity (PubChem BioAssay)
